Consider 8 molecules from PubChem BioAssay (NCI).

Structures are written as SMILES. The panel holds about 83,000 compounds, 20% with a hit somewhere; the sample as a whole holds those more often.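 Cells were grown in 96-well plates and exposed to the test compound at a single concentration for 48 hours; results are reported as percent growth, with values below 10 considered active.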 Unmarked numbers belong to inactive results. Activity calls are given as the source filed them.

Test systems include SR leukemia; RPMI-8226 leukemia; OVCAR-8 ovarian; OVCAR-5 ovarian; OVCAR-4 ovarian; SK-OV-3 ovarian; IGROV1 ovarian; OVCAR-3 ovarian; HS 578T breast; NCI/ADR-RES ovarian; T-47D breast; BT-549 breast; MDA-MB-435 melanoma; SW-620 colon; HCT-116 colon; HCC-2998 colon; KM12 colon; MCF7 breast.
What all share (experiment): NCI-60 one-dose screen, 48 h (100 = growth as untreated, 0 = no growth, -100 = all killed)
Holding throughout (settings): 10 µM unless noted

For `COc1cc(-c2nc(-c3ccccc3)[nH]c2-c2ccnc(NCCCNS(=O)(=O)c3cccc(F)c3)n2)ccc1Cl`, the growth was 32.2% in the assay with SR leukemia; 27.2% with RPMI-8226 leukemia; 31.7% in the assay on OVCAR-8 ovarian; 88.1% in the assay with OVCAR-5 ovarian; 56.3% in the assay on OVCAR-4 ovarian; 76.8% in the assay on SK-OV-3 ovarian. Moreover, the growth with IGROV1 ovarian was 40.6%; in the assay with OVCAR-3 ovarian it was 40.7%; in the assay with HS 578T breast it was 78%; in the assay on NCI/ADR-RES ovarian it was 31.9%; with T-47D breast, 24.1%; in the assay with BT-549 breast it was 71%. Moreover, the growth with MDA-MB-435 melanoma is 22.5%; with SW-620 colon it was 71.3%; in the assay with HCT-116 colon, 18.8%; with HCC-2998 colon it was 55.5%; in the assay with KM12 colon, 39.8%.

`NC(N)=Nc1ccc(Oc2cccc(Nc3ccc(Br)c(C(F)(F)F)c3)c2)cc1`: the growth was -43.5% (active) in the assay with SR leukemia; -44.1% (active) in the assay with RPMI-8226 leukemia; 51.2% in the assay on OVCAR-8 ovarian; 40.3% in the assay on OVCAR-5 ovarian; 39.8% in the assay with OVCAR-4 ovarian; 67.4% with SK-OV-3 ovarian. Also, the growth in the assay on IGROV1 ovarian is 0.582% (active); in the assay on OVCAR-3 ovarian, 13.7%; in the assay on HS 578T breast, 9.28% (active); in the assay on NCI/ADR-RES ovarian, 93.7%; in the assay with T-47D breast it was 22.4%; with BT-549 breast it was 42.7%. Also, the growth was 8.6% (active) in the assay on MDA-MB-435 melanoma; -31% (active) in the assay with SW-620 colon; -25% (active) in the assay with HCT-116 colon; -28.1% (active) in the assay with HCC-2998 colon; -27.2% (active) in the assay with KM12 colon.

In the case of `NC(N)=Nc1ccc(Oc2cccc(NC(N)=Nc3ccc(Cl)c(C(F)(F)F)c3)c2)cc1`, the growth in the assay with SR leukemia is 7.43% (active); in the assay with RPMI-8226 leukemia, 41.4%; in the assay with OVCAR-8 ovarian, 66.8%; in the assay on OVCAR-5 ovarian, 48.1%; in the assay on OVCAR-4 ovarian, 62.4%; in the assay on SK-OV-3 ovarian, 54.9%. Moreover, the growth was -10.5% (active) with IGROV1 ovarian; 30.8% with OVCAR-3 ovarian; 35.8% in the assay with HS 578T breast; 95.4% in the assay with NCI/ADR-RES ovarian; 57.9% with T-47D breast; 43.8% in the assay with BT-549 breast. The growth is 62.9% in the assay on MDA-MB-435 melanoma; 42% with MCF7 breast; 44.9% with HCT-116 colon; 66.2% in the assay on HCC-2998 colon; 26.2% with KM12 colon.

As for `O=C(CN1CCN(c2cc(=O)n(-c3ccccc3)c3ccccc23)CC1)Nc1nc(-c2ccccc2)cs1`, the growth with SR leukemia was 51.3%; in the assay on RPMI-8226 leukemia, 46.2%; with OVCAR-8 ovarian, 69.8%; in the assay on OVCAR-5 ovarian it was 94.1%; in the assay with OVCAR-4 ovarian, 23.3%; with SK-OV-3 ovarian, 70.7%. The growth was 67.5% in the assay with IGROV1 ovarian; 72.5% in the assay on OVCAR-3 ovarian; 82.9% with HS 578T breast; 62.7% in the assay on NCI/ADR-RES ovarian; 16.6% with T-47D breast; 67.1% in the assay with BT-549 breast. Besides, the growth is 73.4% in the assay with MDA-MB-435 melanoma; 27.6% with MCF7 breast; 53.4% with HCT-116 colon; 81.8% in the assay with HCC-2998 colon; 63% in the assay on KM12 colon.

On to `C#Cc1nc(C(=O)NCCC(=O)Nc2ccc(NC(=O)c3ccc(/C=C/C(=O)c4nccn4C)cc3)cc2)cs1`, for which the growth is 0.901% (active) in the assay with SR leukemia; -33% (active) in the assay on RPMI-8226 leukemia; 22.3% with OVCAR-8 ovarian; 50.9% in the assay with OVCAR-5 ovarian; 61.8% in the assay with OVCAR-4 ovarian; 86.3% in the assay with SK-OV-3 ovarian. In addition, the growth in the assay on IGROV1 ovarian is -25.5% (active); with OVCAR-3 ovarian it was -11.5% (active); with HS 578T breast, 86.7%; in the assay on NCI/ADR-RES ovarian, 49.2%; in the assay on T-47D breast, 49.3%; in the assay on BT-549 breast it was 54.3%. Moreover, the growth in the assay on MDA-MB-435 melanoma is 27%; in the assay with SW-620 colon, 15.7%; with HCT-116 colon, -33.1% (active); with HCC-2998 colon it was 93.5%; in the assay on KM12 colon, 9.96% (active).

With `O=C(CN1CCN(c2cc(=O)n(-c3ccccc3)c3ccccc23)CC1)Nc1cccc(C(F)(F)F)c1`, the growth with SR leukemia is 67.3%; with RPMI-8226 leukemia, 47%; in the assay on OVCAR-8 ovarian it was 70.6%; in the assay with OVCAR-5 ovarian it was 91.8%; in the assay on OVCAR-4 ovarian, 19.9%; in the assay on SK-OV-3 ovarian, 77.3%. The growth in the assay with IGROV1 ovarian was 60.7%; with OVCAR-3 ovarian, 69.8%; in the assay with HS 578T breast, 76.3%; in the assay on NCI/ADR-RES ovarian, 64.7%; with T-47D breast it was 19.7%; in the assay with BT-549 breast it was 66.6%. Moreover, the growth is 61.4% with MDA-MB-435 melanoma; 29.1% in the assay with MCF7 breast; 42.6% in the assay on HCT-116 colon; 84.8% with HCC-2998 colon; 65.1% in the assay on KM12 colon.

For the molecule `Cc1[nH]c(C(=O)Nc2ccccc2OCc2cccc(C(=O)N3CCC[C@@H](N)C3)c2)c(Cl)c1Cl`, the growth is -46.2% (active) in the assay on SR leukemia; -38.5% (active) in the assay with RPMI-8226 leukemia; -45.2% (active) with OVCAR-8 ovarian; -87.3% (active) in the assay on OVCAR-5 ovarian; -77.4% (active) with OVCAR-4 ovarian; -59.3% (active) in the assay with SK-OV-3 ovarian. For the same molecule, the growth in the assay with IGROV1 ovarian was -73.5% (active); in the assay with OVCAR-3 ovarian it was -87.4% (active); in the assay with HS 578T breast it was -50.9% (active); with NCI/ADR-RES ovarian, -68.8% (active); in the assay with T-47D breast, -55.2% (active); with BT-549 breast, -89.4% (active). Moreover, the growth in the assay on MDA-MB-435 melanoma is -96.6% (active); in the assay on MCF7 breast, -77.5% (active); in the assay on HCT-116 colon, -82.1% (active); with HCC-2998 colon, -92.5% (active); with KM12 colon it was -80% (active).

For `NC(=O)c1c(NC(=O)c2ccc(F)cc2F)sc2c1CCC(=O)C2`, the growth is 35.8% in the assay on SR leukemia; 9.53% (active) in the assay on RPMI-8226 leukemia; 44% with OVCAR-8 ovarian; 24.5% in the assay with OVCAR-5 ovarian; 27% in the assay with OVCAR-4 ovarian; 103% with SK-OV-3 ovarian. Further, the growth in the assay with IGROV1 ovarian is 50.5%; with OVCAR-3 ovarian, 14.8%; in the assay on HS 578T breast, 43.9%; in the assay on NCI/ADR-RES ovarian, 32.7%; in the assay with T-47D breast, 32.9%; with BT-549 breast, 42.2%. The growth in the assay on MDA-MB-435 melanoma was 74.1%; in the assay on SW-620 colon, 19.1%; in the assay on HCT-116 colon, 11.3%; in the assay with HCC-2998 colon, 89.5%; in the assay with KM12 colon, 17.2%.
